The record followed here is PubChem BioAssay (Tox21).

Records with an inconclusive call do not appear. Unmarked numbers belong to inactive results. Activity calls are given as the source filed them. Unless noted, calls follow the shape of the dose curve; as a rule, active = well fitted curve in the direction sought with a large enough effect in the repeat runs; inconclusive = weak or mixed curves; inactive = no such curve, though single readings can be large; an effect the other way counts as inactive or inconclusive.

A short description of test [1]: qHTS assay to identify aromatase inhibitors - cell viability counter screen (AID 743084).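 Also: cells stimulated with testosterone during compound exposure; nearly all actives have a fitted effect of over 55% in size.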 Also: potency is read from the fitted curve at half-maximal effect.
The target in test [2] is Aryl hydrocarbon receptor (Homo sapiens) (UniProt P35869). Description: qHTS assay to identify small molecule that activate the aryl hydrocarbon receptor (AhR) signaling pathway (AID 743085). Also: nearly all actives have a fitted effect of over 15% in size. Also: potency is read from the fitted curve at half-maximal effect.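 As to activation: HG2L7.5c1 human HepG2 liver cells with stably integrated DRE-driven firefly reporter; series mostly up to about 70 µM.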 The essentials: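 HepG2 cells (HG2L7.5c1) stably carrying a firefly luciferase reporter driven by 20 dioxin responsive elements were exposed to compound for 24 h at 37C after a 5 h settling period; luminescence rise (ONE-Glo) indicated activation.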
Sequence of Aryl hydrocarbon receptor (Homo sapiens) (P35869 whole entry, looked up): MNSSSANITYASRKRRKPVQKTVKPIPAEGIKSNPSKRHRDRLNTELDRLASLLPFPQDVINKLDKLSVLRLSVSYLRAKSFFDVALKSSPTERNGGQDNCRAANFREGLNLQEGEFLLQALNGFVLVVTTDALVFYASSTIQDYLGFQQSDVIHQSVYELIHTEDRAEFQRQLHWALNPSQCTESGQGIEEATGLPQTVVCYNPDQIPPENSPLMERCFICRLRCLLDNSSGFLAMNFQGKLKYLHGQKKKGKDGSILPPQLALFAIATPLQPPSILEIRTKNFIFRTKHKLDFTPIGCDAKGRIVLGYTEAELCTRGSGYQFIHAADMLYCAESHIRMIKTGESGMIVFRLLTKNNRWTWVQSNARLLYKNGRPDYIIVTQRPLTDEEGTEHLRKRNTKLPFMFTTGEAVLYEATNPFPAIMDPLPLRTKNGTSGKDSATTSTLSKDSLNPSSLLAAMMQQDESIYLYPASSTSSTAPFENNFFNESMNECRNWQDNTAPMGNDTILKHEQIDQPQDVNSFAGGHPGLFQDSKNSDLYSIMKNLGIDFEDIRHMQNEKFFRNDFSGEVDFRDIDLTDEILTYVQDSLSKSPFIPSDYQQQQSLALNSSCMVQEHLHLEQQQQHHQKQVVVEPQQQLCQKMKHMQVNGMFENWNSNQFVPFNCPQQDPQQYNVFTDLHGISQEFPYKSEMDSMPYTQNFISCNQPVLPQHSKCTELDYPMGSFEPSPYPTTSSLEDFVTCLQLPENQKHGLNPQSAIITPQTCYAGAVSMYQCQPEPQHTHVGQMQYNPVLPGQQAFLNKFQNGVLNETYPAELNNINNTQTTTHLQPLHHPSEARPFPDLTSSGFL
Background: Quantitative high-throughput screening tests each substance at several concentrations.

Test [3] in a line: qHTS assay to identify small molecule that activate the aryl hydrocarbon receptor (AhR) signaling pathway - cell viability counter screen (AID 743086).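 Also: HepG2 liver cells carrying the AhR DRE luciferase reporter; series mostly up to about 70 µM; nearly all actives have a fitted effect of over 45% in size.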 The essentials:
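HepG2-AhR-luc (HG2L7.5c1) cells, 4000/well, were preincubated 5 h at 37C, exposed to compound in qHTS format for 24 hr at 37C, then given CellTiter-Fluor for 30 min; viability was read as fluorescence in the reporter wells.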

For test [4], the target named is Peroxisome proliferator-activated receptor gamma (Homo sapiens) (UniProt P37231). Description: qHTS assay to identify small molecule agonists of the peroxisome proliferator-activated receptor gamma (PPARg) signaling pathway (AID 743094; active = well fitted activation curve with a large enough effect in the signal ratio in the repeat runs, not every such curve was filed as active; the % refers to the signal ratio; also: potency is read from the fitted curve at half-maximal effect). Summed up: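 Following 5 h plating at 37C, PPARg-bla HEK293H cells receive compound or DMSO for 17 h; fluorescence intensity is recorded after LiveBLAzer B/G loading for 1 h at room temperature.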
Sequence of Peroxisome proliferator-activated receptor gamma (Homo sapiens) (P37231 whole entry, looked up): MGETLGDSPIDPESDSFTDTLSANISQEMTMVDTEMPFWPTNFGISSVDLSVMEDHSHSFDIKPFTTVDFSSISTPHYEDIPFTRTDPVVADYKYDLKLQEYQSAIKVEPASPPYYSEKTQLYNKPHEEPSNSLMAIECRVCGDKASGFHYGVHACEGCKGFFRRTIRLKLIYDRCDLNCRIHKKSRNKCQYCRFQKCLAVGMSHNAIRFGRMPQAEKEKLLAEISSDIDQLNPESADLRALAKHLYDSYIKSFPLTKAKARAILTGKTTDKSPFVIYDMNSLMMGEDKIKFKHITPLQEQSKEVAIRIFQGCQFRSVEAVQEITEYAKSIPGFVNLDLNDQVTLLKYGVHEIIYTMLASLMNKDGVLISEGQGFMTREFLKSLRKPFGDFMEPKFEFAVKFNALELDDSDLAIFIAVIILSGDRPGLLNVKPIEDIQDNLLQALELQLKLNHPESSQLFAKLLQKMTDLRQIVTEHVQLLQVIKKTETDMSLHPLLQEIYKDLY

For test [5] the target is unchanged. Description: qHTS assay to identify small molecule antagonists of the peroxisome proliferator-activated receptor gamma (PPARg) signaling pathway (AID 743191; calls by dose curve; also: series mostly up to about 63 µM; nearly all actives have a fitted effect of over 30% in size). The essentials:
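GeneBLAzer PPARg UAS-bla HEK293H cells carrying a UAS-driven beta-lactamase reporter were plated at 3000 cells/well, preincubated 5 h at 37C, then given compound for 17 h at 37C; LiveBLAzer B/G FRET substrate was read after 1 h at room temperature.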

The nature of test [6]: qHTS assay to identify small molecule antagonists of the peroxisome proliferator-activated receptor gamma (PPARg) signaling pathway - cell viability counter screen (AID 743194). Also: nearly all actives have a fitted effect of over 55% in size. Summed up:
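PPARg-UAS-bla HEK293H cells were plated, rested 5 h at 37 C, then treated with compounds plus rosiglitazone (50 nM final) for 17 h at 37 C; viability was then read by CellTiter-Glo luminescence after 30 min at room temperature.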

Test [7] is described as follows: qHTS assay for small molecule agonists of the antioxidant response element (ARE) signaling pathway (AID 743202; active = well fitted activation curve with a large enough effect in the signal ratio in the repeat runs, not every such curve was filed as active; the % refers to the signal ratio). Summed up: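 Compounds delivered in DMSO to ARE-bla HepG2 cells (2,000 cells/well, pre-incubated 5 h) and left 16 h at 37 C. LiveBLAzer B/G FRET substrate then added for 2 h at RT before fluorescence reading.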
A short description of test [8]: qHTS assay for small molecule agonists of the antioxidant response element (ARE) signaling pathway - cell viability counter screen (AID 743203; calls by dose curve; also: nearly all actives have a fitted effect of over 55% in size). The essentials:
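Compounds in DMSO were pinned onto ARE-bla HepG2 cells plated 5 hrs earlier at 2,000 cells/well. Sixteen hours later at 37C/5% CO2, CellTiter-Glo was added and luminescence measured after 30 min at room temperature.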

Test [9] can be described thus: qHTS assay for small molecule activators of the heat shock response signaling pathway - cell viability counter screen (AID 743209). Also: nearly all actives have a fitted effect of over 50% in size. Summed up:
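Counter screen for cytotoxicity in HeLa HSE-bla reporter cells. Treatment was 5 h at 37 C; viability was detected by luminescent ATP assay (CellTiter-Glo) in the same wells as the beta-lactamase read.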

A short description of test [10]: qHTS assay for small molecule activators of the heat shock response signaling pathway (AID 743210; active = well fitted activation curve with a large enough effect in the signal ratio in the repeat runs, with a control signal flat, not every such curve was filed as active; the % refers to the signal ratio;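 also: HeLa cells with beta-lactamase reporter driven by heat shock elements; series mostly up to about 63 µM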). Summed up: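 Reporter gene assay: HeLa cells stably bearing an HSE-bla construct, compound treatment 5 h at 37 C, LiveBLAzer substrate 2.5 h at RT, fluorescence intensity.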
The nature of test [11]: qHTS assay to identify small molecule agonists of the peroxisome proliferator-activated receptor delta (PPARd) signaling pathway - cell viability counter screen (AID 743211). Also: nearly all actives have a fitted effect of over 55% in size. The essentials: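 PPARd-bla HEK293H cells (UAS-beta-lactamase reporter) were treated with compounds for 17 h at 37 C. Viability was then read in the same wells by CellTiter-Glo luminescence after 30 min at room temperature.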

In test [12] the target is Peroxisome proliferator-activated receptor delta (Homo sapiens) (UniProt Q03181). In words: qHTS assay to identify small molecule agonists of the peroxisome proliferator-activated receptor delta (PPARd) signaling pathway (AID 743212; calls by dose curve). The essentials:
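A PPARd-bla HEK293H line with beta-lactamase under an Upstream Activator Sequence is treated with compounds at 37 C. Substrate loading for 2 h at room temperature precedes the fluorescence measurement.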

Test [13] shares this target. In words: qHTS assay to identify small molecule antagonists of the peroxisome proliferator-activated receptor delta (PPARd) signaling pathway (AID 743215; active = well fitted inhibition curve with a large enough effect in the signal ratio in the repeat runs, not every such curve was filed as active; the % refers to the signal ratio;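 also: cells stimulated with agonist L165041 at 300 nM final during compound exposure; series mostly up to about 62 µM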). The essentials:
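With L165041 present at 300 nM final, compounds were incubated 17 h at 37 C on PPARd UAS-bla HEK293H cells. A FRET-based beta-lactamase substrate was then applied for 2 h at room temperature and fluorescence intensity recorded.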

Test [14] in a line: qHTS assay to identify small molecule agonists of the farnesoid-X-receptor (FXR) signaling pathway - cell viability counter screen (AID 743218). Also: nearly all actives have a fitted effect of over 45% in size. Also: potency is read from the fitted curve at half-maximal effect. The essentials: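 After 16 h at 37 C with test compounds, FXR-bla HEK 293T cells were given LiveBLAzer B/G substrate for 2 h at RT and then CellTiter-Glo; luminescence was taken after 30 min.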
The nature of test [15]: qHTS assay to identify small molecule antagonists of the farnesoid-X-receptor (FXR) signaling pathway - cell viability counter screen (AID 743221; active = well fitted cell-killing curve with a large enough effect in the repeat runs, not every such curve was filed as active; also: nearly all actives have a fitted effect of over 50% in size). The essentials:
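FXR-UAS-bla HEK 293T cells were treated with test compounds plus chenodeoxycholic acid (50 uM final) for 16 h at 37 C. Cell viability in the same wells was then read as CellTiter-Glo luminescence after 30 min at room temperature.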

A short description of test [16]: qHTS assay to identify small molecule antagonists of the peroxisome proliferator-activated receptor delta (PPARd) signaling pathway - cell viability counter screen (AID 743213). Also: nearly all actives have a fitted effect of over 50% in size. The essentials:
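Luminescence from CellTiter-Glo, added after the bla read and incubated 30 min at room temperature, gives viability of HEK293H PPARd-bla cells exposed to compounds for 17 h at 37 C with 300 nM L165041.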

For test [17], the target named is Bile acid receptor (Homo sapiens) (UniProt Q96RI1). Description: qHTS assay to identify small molecule antagonists of the farnesoid-X-receptor (FXR) signaling pathway (AID 743217; active = well fitted inhibition curve with a large enough effect in the signal ratio in the repeat runs, not every such curve was filed as active; the % refers to the signal ratio). The essentials: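 In this cell-based antagonist screen, inhibition of CDCA-driven (50 uM final) UAS-beta-lactamase expression in HEK 293T cells was measured by FRET fluorescence following 16 h compound exposure at 37 °C.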
Sequence of Bile acid receptor (Homo sapiens) (Q96RI1 whole entry, looked up): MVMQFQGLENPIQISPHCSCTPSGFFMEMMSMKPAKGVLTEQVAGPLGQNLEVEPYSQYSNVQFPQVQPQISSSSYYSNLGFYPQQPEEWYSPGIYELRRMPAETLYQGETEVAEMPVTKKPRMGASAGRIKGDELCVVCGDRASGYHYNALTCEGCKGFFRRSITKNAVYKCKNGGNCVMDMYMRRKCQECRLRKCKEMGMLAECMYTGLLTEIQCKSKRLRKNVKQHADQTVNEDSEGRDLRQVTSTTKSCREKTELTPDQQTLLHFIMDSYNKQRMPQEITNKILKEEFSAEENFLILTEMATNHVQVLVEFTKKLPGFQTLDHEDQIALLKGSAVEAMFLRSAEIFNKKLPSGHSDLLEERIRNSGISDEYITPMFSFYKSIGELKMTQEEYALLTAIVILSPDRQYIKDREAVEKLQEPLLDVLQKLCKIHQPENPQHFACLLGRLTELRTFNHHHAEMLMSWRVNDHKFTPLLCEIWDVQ

The target is the same in test [18]. In words: qHTS assay to identify small molecule agonists of the farnesoid-X-receptor (FXR) signaling pathway (AID 743220; active = well fitted activation curve with a large enough effect in the signal ratio in the repeat runs, not every such curve was filed as active; the % refers to the signal ratio). The essentials:
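Beta-lactamase reporter under UAS control in GeneBLAzer FXR HEK 293T cells (5000/well) measured with LiveBLAzer FRET substrate after 2 h at room temperature. Compound exposure lasted 16 h at 37C.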

The target of test [19] is Vitamin D3 receptor (Homo sapiens) (UniProt P11473). Description: qHTS assay to identify small molecule agonists of the vitamin D receptor (VDR) signaling pathway (AID 743222; calls by dose curve). The essentials: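 VDR-bla cells were seeded, left 4 h, treated with compounds in DMSO for 16 h, incubated 2 h at RT with B/G FRET substrate, and read for fluorescence.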
Sequence of Vitamin D3 receptor (Homo sapiens) (P11473 whole entry, looked up): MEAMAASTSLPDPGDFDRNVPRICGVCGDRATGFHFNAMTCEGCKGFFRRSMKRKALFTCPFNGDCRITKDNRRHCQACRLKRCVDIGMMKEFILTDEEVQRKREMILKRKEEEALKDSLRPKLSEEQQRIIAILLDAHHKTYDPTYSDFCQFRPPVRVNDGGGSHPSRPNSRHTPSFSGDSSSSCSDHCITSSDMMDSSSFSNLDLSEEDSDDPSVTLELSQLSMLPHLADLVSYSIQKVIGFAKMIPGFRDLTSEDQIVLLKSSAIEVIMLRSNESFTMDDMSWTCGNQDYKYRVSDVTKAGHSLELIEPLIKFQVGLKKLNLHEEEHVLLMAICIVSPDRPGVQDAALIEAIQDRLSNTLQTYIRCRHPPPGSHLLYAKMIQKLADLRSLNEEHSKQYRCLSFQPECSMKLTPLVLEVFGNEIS
The target is the same in test [20]. In words: qHTS assay to identify small molecule antagonists of the vitamin D receptor (VDR) signaling pathway (AID 743223; active = well fitted inhibition curve with a large enough effect in the signal ratio in the repeat runs, not every such curve was filed as active; the % refers to the signal ratio). The essentials: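 VDR-bla cells were plated, incubated 4 h at 37C, then given compound and 1alpha,25-dihydroxyvitamin D3 (3 nM final). After 16 h at 37C, LiveBLAzer B/G FRET substrate was added for 2 h at room temperature and fluorescence read.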

Sequence of Peroxisome proliferator-activated receptor delta (Homo sapiens) (Q03181 whole entry, looked up): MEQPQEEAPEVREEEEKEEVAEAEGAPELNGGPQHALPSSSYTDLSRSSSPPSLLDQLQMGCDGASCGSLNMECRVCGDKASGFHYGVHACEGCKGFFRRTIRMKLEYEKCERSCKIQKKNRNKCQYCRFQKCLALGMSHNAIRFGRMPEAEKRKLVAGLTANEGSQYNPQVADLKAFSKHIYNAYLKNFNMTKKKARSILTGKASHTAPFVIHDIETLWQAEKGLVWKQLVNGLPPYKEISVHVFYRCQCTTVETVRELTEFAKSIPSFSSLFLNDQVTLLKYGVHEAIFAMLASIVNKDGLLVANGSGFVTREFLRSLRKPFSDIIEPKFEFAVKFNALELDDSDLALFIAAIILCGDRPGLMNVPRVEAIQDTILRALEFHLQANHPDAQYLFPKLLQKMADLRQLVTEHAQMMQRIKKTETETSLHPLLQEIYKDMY

As for `CCCOC(C)=O`, the Potency entry in test [1], in [2], in test [3], in test [4], in test [5] and in test [6] was “inactive” throughout. In addition, the Potency result in [7], in [8], in test [11], in test [12], in [14] and in test [15] was “inactive” throughout. The result in [9], in test [10] and in test [13] was inactive.

For `O=C(OCCOCCOCCOC(=O)c1ccccc1)c1ccccc1`, the Potency entry in [1], in test [2], in test [3], in test [4], in test [5] and in [6] was “inactive” each time. Further, the Potency entry in test [8], in test [11], in test [12], in test [16], in test [14] and in test [15] was “inactive” in each case. The compound was classed as inactive in test [9], in test [10], in test [17], in [18], in [19] and in [20].

With `O=[N+]([O-])c1ccc(Cl)cc1Cl`, the Potency result in test [1], in test [2], in test [3], in [4], in [5] and in [6] was “inactive” throughout. For the same compound, the Potency entry in [8], in test [11], in test [12], in test [16], in [14] and in test [15] was “inactive” throughout. Besides, the compound was classed as inactive in test [9], in test [10] and in test [13].

As for `FC1(F)C(F)(F)C(F)(F)C2(F)C(F)(C1(F)F)C(F)(F)C(F)(F)C1(F)C(F)(F)C(F)(F)C(F)(F)C(F)(F)C12F` (stereo unspecified), the Potency result in test [1], in [2], in test [3], in [4], in [5] and in test [6] was “inactive” throughout. Besides, the Potency entry in test [7], in test [8], in test [11], in test [16], in test [14] and in test [15] was “inactive” in each case. Moreover, the compound was classed as inactive in test [9], in test [10] and in test [19].

Take `CCCCCCCCCCCCN1CCOCC1`: the Potency result in test [1], in [2], in [3], in [4], in test [5] and in [6] was “inactive” each time. The Potency entry in test [7], in test [8], in [11], in [12], in [16] and in test [14] was “inactive” in each case. For the same compound, the result in test [9], in [10], in test [13] and in [19] was inactive.

Consider `CCCCCCOC(=O)c1ccccc1`, for which the Potency result in test [1], in test [2], in test [3], in [4], in [5] and in test [6] was “inactive” in each case. Besides, the Potency result in test [8], in test [11], in test [16] and in test [15] was “inactive” each time. Besides, the compound was called inactive in [9], in test [10], in test [17] and in test [20]. In test [14], the Potency was 30.9 µM (active).

In the case of `Cc1ccc2c(Cl)cc(Cl)c(O)c2n1`, the figures for the Potency in test [1] and in test [4] were 23.7 µM (active) and 9.52 µM (active), respectively. Further, the Potency result in test [2], in test [3], in test [5], in [6], in test [7] and in [8] was “inactive” each time. For the same compound, the Potency entry in test [11], in [12], in [16] and in test [15] was “inactive” each time. Besides, the call in test [9], in [10], in test [19] and in test [20] was inactive.

Turning to `c1ccc(CCNc2nc(-c3ccccc3)cs2)cc1`, the Potency entry in test [1], in [3], in test [4], in [5], in test [6] and in test [8] was “inactive” each time. Besides, the Potency entry in [11], in test [16], in test [14] and in test [15] was “inactive” in each case. Besides, the Potency in test [2] is 15 µM (active). Further, the call in test [9], in test [10], in test [13], in [19] and in test [20] was inactive.
